PubChem BioAssay AID1220 (Sanford-Burnham Center for Chemical Genomics, 2008)
Out of some 190,000 compounds screened, about 1,300 (0.68%) were called active. Shown is part of a subset that was picked to be rich in actives. Unmarked numbers belong to inactive results. No stated cut-off is given here; in the data, active means inhibition above about 50%; inactive means the rest.

Each compound was assayed against Mannose-6-phosphate isomerase (Homo sapiens) (UniProt P34949) (assay: MPI inhibition at elevated mannose 6-phosphate – biochemical, fluorescence intensity, high mannose 6-phosphate, primary screen (AID 1220)). Details: recombinant PMI enzyme, coupled fluorescence intensity; at 20 µM; active compounds read high.
Chain of Mannose-6-phosphate isomerase (Homo sapiens) (P34949 whole entry, looked up): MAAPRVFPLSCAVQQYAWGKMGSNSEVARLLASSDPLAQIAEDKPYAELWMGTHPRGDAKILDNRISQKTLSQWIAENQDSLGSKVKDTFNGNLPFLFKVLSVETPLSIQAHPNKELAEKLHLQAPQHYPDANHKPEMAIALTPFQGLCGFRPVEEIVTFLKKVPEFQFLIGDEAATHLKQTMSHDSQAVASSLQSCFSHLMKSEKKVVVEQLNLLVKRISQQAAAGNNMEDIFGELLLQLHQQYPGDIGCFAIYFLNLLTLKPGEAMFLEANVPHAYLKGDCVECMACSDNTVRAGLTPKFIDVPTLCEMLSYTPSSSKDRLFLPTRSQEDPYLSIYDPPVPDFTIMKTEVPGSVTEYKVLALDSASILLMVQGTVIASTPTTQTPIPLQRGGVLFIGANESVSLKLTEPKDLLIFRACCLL
`Nc1nc(-c2ccc(Cl)cc2)c(S(=O)(=O)c2ccccc2)s1` showed an inhibition of -1.5%. For `C/C(=C\C(=O)N1CCc2ccccc21)C(=O)O`, the inhibition was 61.3% (active). `COc1ccc(C2CCCN2C(=S)Nc2ccc(C)cc2Cl)cc1OC` (stereo unspecified) was tested, and the inhibition was 2.1%. With `CC(=O)Oc1ccc2c(c1)c(C(C)=O)c(C)n2C` the inhibition was -2.9%. With `Cn1c(=O)[nH]c(=O)c2c1nc(SCCN1CCOCC1)n2Cc1ccccc1` the inhibition was 6.9%. With `O=C1Nc2ccc(S(=O)(=O)N3CCCC3)c3ccc(S(=O)(=O)N4CCCC4)c1c23` the inhibition was 32.5%. In the case of `CCSc1nnc(NC(=O)CCc2ccc(OC)cc2)s1`, the inhibition is reported as 8.9%. `Cc1ccc(C2C3CN(C(C)C)CC=C3C(C#N)=C(N)C2(C#N)C#N)cc1` (stereo unspecified) was tested, and the inhibition was 24.4%. `CN(C)S(=O)(=O)c1cc(NC(=O)Cn2ccsc2=N)ccc1Cl` showed an inhibition of -0.6%. For `Cc1ccc2nc(-c3ccccc3)c(CN3CCOCC3)n2c1`, the inhibition was -1%. Compound `COc1ccc(N/C=C\C(=O)c2ccc(C)cc2)cc1OC` has an inhibition of 18.6%. In the case of `Cc1ccccc1NC(=S)NCc1ccc(Cl)cc1`, the inhibition is reported as 9.2%. With `Cc1cc2nccc(-c3ccccn3)n2n1` the inhibition was -0.9%. Work on `O=C(Nc1ccc(S(=O)(=O)Nc2ccc(F)cc2)cc1)c1ccc(CN2CCOCC2)cc1` yielded an inhibition of 17%. `COC(=O)c1c(NC(=O)c2ccco2)sc(C(=O)N(C)C)c1C` was tested, and the inhibition was 1.2%. `Cc1cc(NC(=O)CN2C(=O)/C(=C/c3cccc(Br)c3)SC2=S)no1` gave an inhibition of -9.8%. Work on `CN(C)CCNC(=O)c1c(O)c2c([nH]c1=O)CCCC2` yielded an inhibition of 15.6%. For `CC1CCCCC1NC(=O)CCCn1c(=S)[nH]c2ccccc2c1=O` (stereo unspecified), the inhibition was -12.4%. In the case of `Cc1ccc(NCc2nnc(SCC(=O)NCc3ccco3)n2CC2CCCO2)c(C)c1` (stereo unspecified), the inhibition is reported as 8%. In the case of `CN(C)CCCN(C(=O)CCOc1ccccc1)c1nc2c(F)cccc2s1`, the inhibition is reported as 54.4% (active). Work on `Cn1c(SCC(=O)c2ccc3c(c2)OCO3)nnc1C1COc2ccccc2O1` (stereo unspecified) yielded an inhibition of 1.3%. In the case of `Cc1ccn2cc(C(=O)Nc3nnc(C)s3)nc2c1`, the inhibition is reported as 51.4% (active). For `CC(C)c1ccc(NC(=S)Nc2ccc3cn[nH]c3c2)cc1`, the inhibition was 46.1%. `COc1ccc2cc3[n+](cc2c1OC)CCc1cc2c(cc1-3)OCO2` showed an inhibition of 33.7%. With `Cc1cccc(C(c2c(C)nn(-c3ccccc3)c2N)c2c(C)nn(-c3ccccc3)c2N)c1` the inhibition was 16.3%. Compound `Nc1ncc2c(n1)-c1ccccc1CC2` has an inhibition of 32.5%. `Oc1ccc2ccccc2c1/C=N/n1cnnc1` gave an inhibition of 40.6%. For `COC(=O)C1C(c2ccc(N(C)C)cc2)C(C(=O)OC)S(=O)(=O)CS1(=O)=O` (stereo unspecified), the inhibition was 15%. Work on `COC(=O)c1cc(OC)c(OC)cc1NC(=S)Nc1cccc(C(C)=O)c1` yielded an inhibition of -8%. Compound `CCCCNC(=O)CCC(=O)Nc1ccc2nc(N3CCN(C)CC3)cc(C)c2c1` has an inhibition of 12%. `N#CCCn1c(C2CCCCC2)nc2ccccc21` was tested, and the inhibition was -2.5%. `CCCC(C(=O)NC1CCCC1)N(Cc1ccc2c(c1)OCO2)C(=O)c1snc(C(N)=O)c1N` (stereo unspecified) gave an inhibition of -8.2%. In the case of `COc1ccc(NC(=S)Nc2ccc3cn[nH]c3c2)cc1`, the inhibition is reported as 48.7%. For `COC(=O)c1cccc(C(=O)Nc2ccc(F)cc2)n1`, the inhibition was 2.8%. For `CC(Sc1nncn1C)C(=O)Nc1nnc(-c2ccccc2)s1` (stereo unspecified), the inhibition was 6%. `CCOc1ccc(NC(=S)N(CCN2CCOCC2)Cc2cc3cc4c(cc3[nH]c2=O)OCCO4)cc1` gave an inhibition of 24.8%. In the case of `COC(=O)C(CCSC)NC(=O)CNS(=O)(=O)c1ccc(Br)cc1` (stereo unspecified), the inhibition is reported as -7.6%. `N#CC1=C(N)N(c2ccccc2)C2=C(C(=O)CCC2)C1c1ccsc1` (stereo unspecified) gave an inhibition of 27.6%. `Cc1cc(NC(=O)COc2ccccc2C)no1` gave an inhibition of -5.2%. `CC(C)(C)N(NC(=O)OCc1ccccc1)C(=O)c1ccccc1` gave an inhibition of 2.3%. `CC(C)(C)C(=O)Nc1nnc(CC(=O)NCc2ccccc2)s1` was tested, and the inhibition was 13.1%. With `COc1ccc(Br)cc1C1CC(=O)N2CN(C)CSC2=C1C#N` (stereo unspecified) the inhibition was 51.8% (active). Work on `Cc1c(Cl)cccc1NC(=O)Cn1cc(C(F)(F)F)cc(Cl)c1=O` yielded an inhibition of -5.8%. `Fc1ccccc1CNc1cc(Cl)cc(Cl)c1` was tested, and the inhibition was 5.3%. `c1ccc(N2CCN(Cc3ccnc4ccccc34)CC2)cc1` was tested, and the inhibition was -101%. `COc1ccc2c(c1)CC/C2=N\OC(=O)c1cccc(C)c1` showed an inhibition of 2.5%. For `Cc1cc(-c2ccccc2)nc(N(C)C)c1S(C)(=O)=O`, the inhibition was 2%. Work on `NC(=O)NNC(=S)Nc1cccc2ccccc12` yielded an inhibition of 27.8%. `COC(=O)c1c(O)c2c([nH]c1=O)CCCC2` showed an inhibition of -0.6%. Compound `CN(C)C(=C(C#N)C#N)N1CCN(c2ccc(Cl)c(Cl)c2)CC1` has an inhibition of 6.1%. With `CC(=O)c1ccc(N(C)C)c2c(N(C)C)cccc12` the inhibition was 38.5%. `Cc1c(C(=O)NCC2CCCO2)oc2ccc3c(c12)C(=O)CC(C)(C)O3` (stereo unspecified) gave an inhibition of 7.4%. For `Cc1ccc(C2NC(=O)NC3=C2CCc2ccccc23)cc1` (stereo unspecified), the inhibition was 40.5%. For `Cc1cccc(N2CCN(C(=S)c3ccc(-c4ccccc4[N+](=O)[O-])o3)CC2)c1`, the inhibition was 57.3% (active). For `COc1cc(CC(=O)OCC(=O)Nc2ccc([N+](=O)[O-])cc2)cc(OC)c1OC`, the inhibition was 5.9%. Work on `O=C(Nc1cc(S(=O)(=O)N2CCOCC2)ccc1N1CCOCC1)c1ccc(S(=O)(=O)N2CCCCC2)cc1` yielded an inhibition of -10.7%. `CCN1C(=O)c2cccc3c(NC(=O)c4ccccc4)ccc1c23` gave an inhibition of 27.7%. For `Cc1ccc(N=Cc2sccc2C)cc1C`, the inhibition was 8.8%. `O=C(N/N=C/C(Br)=C/c1ccccc1)C1CC1` was tested, and the inhibition was 14.3%. In the case of `COc1ccccc1N1CCN(Cc2cc(Br)c(O)c3ncccc23)CC1`, the inhibition is reported as 43.7%. `COc1ccc(NC(=O)C(c2cc3c(cc2[N+](=O)[O-])OCO3)N(C)Cc2ccccc2)cc1` (stereo unspecified) was tested, and the inhibition was 54.8% (active). For `Cc1cc(NC(=O)COc2cccc3cccnc23)no1`, the inhibition was 51.1% (active). `CCOCCCNC(=O)c1cn(CC(C)C)c(=O)c2cc(OC)c(OC)cc12` gave an inhibition of 22.8%. With `Cc1ccccc1NC(=O)c1oc(=O)c2ccccc2c1-c1ccccc1` the inhibition was -3.9%. Compound `COc1ccc(OC/C(O)=C(\C#N)c2nc3ccccc3[nH]2)cc1` has an inhibition of 1.2%. `Cc1cc(NC(=O)c2ccc(Cl)cc2)n(CCOC(=O)c2ccc(Cl)cc2)n1` showed an inhibition of 10.6%. For `COc1ccc(C2CC(c3c(Cl)cccc3Cl)n3nc(N)nc3N2)cc1` (stereo unspecified), the inhibition was 56.3% (active). In the case of `COc1ccc(C(=O)/C=C/c2ccccc2)c(OC)c1`, the inhibition is reported as 1.9%. In the case of `CC(C)c1ccc(-n2nc3ccc(N)cc3n2)cc1`, the inhibition is reported as 55.8% (active). `CCOc1cc(N2CCOCC2)c(OCC)cc1NC(=O)COC(=O)c1ccccc1C` gave an inhibition of 11.5%. Work on `Cc1ccc(C)c(NC(=O)CCC(=O)NNC(=O)C(c2ccccc2)c2ccccc2)c1` yielded an inhibition of -16.3%. For `COC(=O)Cc1c(C)c2ccc(OCC(=O)N(C)C)cc2oc1=O`, the inhibition was -8.1%. `Cn1c(SCC(=O)Nc2cccc3ccccc23)nc(O)cc1=O` showed an inhibition of 26.1%. For `CC(C)N1CC=C2C(C#N)=C(N)C(C#N)(C#N)C(c3ccccc3)C2C1` (stereo unspecified), the inhibition was 20.5%. `COc1cc(Sc2ccc(C)cc2)c(OC)cc1N` was tested, and the inhibition was 67.2% (active). `S=C(Nc1ccc2c(c1)OCO2)Nc1ccc2c(c1)OCO2` was tested, and the inhibition was 62.3% (active). Compound `O=C(CNC(=O)/C(=C\c1ccc(F)cc1)NC(=O)c1ccccc1)OCc1ccccc1` has an inhibition of 0.8%. With `CC1CCN(c2ccc(/C=N\Nc3nncn3N)cc2[N+](=O)[O-])CC1` the inhibition was 43.7%. `CC(C)C(C)NC(=O)CN1C(=O)NC2(CCCc3ccccc32)C1=O` (stereo unspecified) showed an inhibition of -2.2%. For `COc1ccc(N/C(C)=C/C(=S)Nc2ccccc2)cc1`, the inhibition was 50.1% (active). For `CCOc1cc(NC(=S)NCC2CCCO2)c(OCC)cc1NC(=O)c1ccc(F)cc1` (stereo unspecified), the inhibition was 54.9% (active). `Cc1ccc(C)c(N2CCN(C(=S)Nc3ccc4nc(N5CCN(C)CC5)cc(C)c4c3)CC2)c1` gave an inhibition of 24.4%. In the case of `CC1(C)NC(=O)N(CC(O)COc2ccc(N3C(=O)c4ccccc4C3=O)cc2)C1=O` (stereo unspecified), the inhibition is reported as 53% (active). `O=C1C(Nc2ccc(O)cc2)=C/C(=N/S(=O)(=O)c2cccs2)c2ccccc21` was tested, and the inhibition was 47.6%. `Cc1cc([N+](=O)[O-])ccc1NCc1ccccc1[N+](=O)[O-]` was tested, and the inhibition was 21.5%. In the case of `CCOC(=O)C1(C)C=C(Nc2ccc(O)cc2)C(=O)N1c1ccc(O)cc1` (stereo unspecified), the inhibition is reported as 58.5% (active). `COc1cccc(NC(=O)c2ccc(NCCCN3CC(C)CC(C)C3)c([N+](=O)[O-])c2)c1` (stereo unspecified) gave an inhibition of -12.8%. For `CCN(CC)C(=O)C1=C(C)Nc2nnnn2C1c1cccnc1` (stereo unspecified), the inhibition was 6.1%. In the case of `O=C1/C(=C/c2ccco2)CCc2ccccc21`, the inhibition is reported as 56.9% (active). For `COc1ccccc1-n1cnnc1SCC(=O)N1CCN(S(=O)(=O)c2ccccc2)CC1`, the inhibition was 4.9%. `O=C(/C=C/c1ccc(Cl)cc1Cl)N1CCc2ccccc21` was tested, and the inhibition was -2.2%. `COc1cc([C@H](Cc2ccccc2)NC(C)=O)oc(=O)c1` was tested, and the inhibition was 53.9% (active). `COc1ccc(C2CC(=O)N3CN(c4ccc(C)c(Cl)c4)CSC3=C2C#N)cc1OC` (stereo unspecified) was tested, and the inhibition was -27.1%. Compound `CCN(CC)CCOC(=O)c1ccc(NC(=O)CNC(=O)C2CCCCC2)cc1` has an inhibition of -12.4%. For `CN1C(=O)CC(N2CCC(C(N)=O)CC2)C1=O` (stereo unspecified), the inhibition was -4%. `Cc1ccc(OCC(=O)c2cc(C)n(C3CC3)c2C)c([N+](=O)[O-])n1` was tested, and the inhibition was 10.6%.
